HP1b binding inh – HTS for Inhibitors of HP1-beta Chromodomain Interactions with Methylated Histone Tails; Chromobox protein homolog 1 (Homo sapiens), P83916; Potency, µM (highest dose often 114 µM), without a hit: at the top dose activity change, negative = inhibition, most hits filed as inhibitors; AlphaScreen HP1-beta / biotin-H3K9me3 peptide binding; actives 0.56% (n = 390,000); note: nearly all actives have a fitted effect of over 70% in size
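HP1-beta protein (50 nM final) preincubated 30 min at room temperature with biotinylated H3(1-18)K9me3 peptide (50 nM) in PBS pH 7.4, 0.01% Tween-20, then compound added for 30 min. AlphaScreen streptavidin donor/nickel chelate acceptor beads (10 ug/mL final), 30 min dark, luminescence read.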
BAZ2B block – qHTS Assay for Inhibitors of BAZ2B | Bromodomain adjacent to zinc finger domain protein 2B (Homo sapiens), Q9UIF8 | AlphaScreen BAZ2B-H3K14Ac peptide displacement | Potency, µM (top dose mostly 114 µM), for the others: at the highest dose activity change, negative = inhibition, hits mostly inhibitors | actives 4.4% (n = 360,000); note: % is set by controls: 0 for no effect and ±100 for the full control effect; nearly all actives have a fitted effect of over 60% in size
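Multi-concentration screen (max 110 uM) measuring displacement of acetylated histone H3 peptide from BAZ2B by AlphaScreen, using 50 nM protein, 50 nM peptide and 10 ug/mL streptavidin donor plus Ni-chelate acceptor beads.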
L3MBTL1 block – qHTS Assay for the Inhibitors of L3MBTL1; Lethal(3)malignant brain tumor-like protein 1 (Homo sapiens), Q9Y468; AlphaScreen L3MBTL1–H3K9me1 peptide binding; Potency, µM (titrated, usually from 57.1 µM), for the others: top-dose activity, negative = inhibition, actives largely listed as inhibitors; actives 0.66% (n = 230,000); AID 485360, 2010; note: % is set by controls: 0 for no effect and ±100 for the full control effect; nearly all actives have a fitted effect of over 60% in size
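Read-out is AlphaScreen signal from streptavidin donor and nickel chelate acceptor beads (10 ug/mL final each) bridging L3MBTL1 (50 nM) and biotinylated K9-monomethylated H3(1-15) peptide (75 nM), after 30 min compound exposure at room temperature.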
JMJD2A Tudor – qHTS Assay for Inhibitors of JMJD2A-Tudor Domain; Lysine-specific demethylase 4A (Homo sapiens), O75164; AlphaScreen JMJD2A-Tudor / H3K4me3 peptide binding; Potency, µM (titrated, usually from 114 µM), without a hit: top-dose activity change, negative = inhibition, most hits filed as inhibitors; actives 4.4% (n = 390,000); AID 504339, 2011; note: % is set by controls: 0 for no effect and ±100 for the full control effect; nearly all actives have a fitted effect of over 50% in size
G9a inh – qHTS Assay for Inhibitors of Histone Lysine Methyltransferase G9a. Histone-lysine N-methyltransferase EHMT2 (Homo sapiens), Q96KQ7. AID 504332, 2011. G9a H3K9 monomethylation, AlphaScreen, 2 h. actives 8.8% (n = 350,000). Potency, µM (series often up to 102 µM), for inactives: top-dose activity, negative = inhibition, most hits filed as inhibitors; note: % is set by controls: 0 for no effect and ±100 for the full control effect; nearly all actives have a fitted effect of over 75% in size
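AlphaScreen detection with an anti-monomethyl H3K9 antibody quantified product after a 2 h room-temperature reaction containing 500 nM biotinylated H3K9 peptide, 20 µM SAM and 20 nM enzyme, which had been preincubated 15 min with compound.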
Numbers without * were called inactive; ? = inconclusive; / = no result given; [ ] = dose if it differs, or a comment. Sampled rows, rich in hits. Any-hit rate of the full collection: about 11%. Calls come from the whole dose curve; as a rule, active = well fitted inhibition curve with a large enough effect; inconclusive = small, poorly fitted or top-dose-only effect; inactive = no such curve, though single readings can be large or run the other way. Potency is the fitted concentration of half-maximal effect.

SMILES | HP1b binding inh | BAZ2B block | L3MBTL1 block | JMJD2A Tudor | G9a inh
O=C(CCC1COc2ccccc2O1)Nc1ncccc1O (stereo not drawn) | 7.5% | ? | -5.4% | 50.1µM* | -4.8%[59 µM]
Cc1ccc(N2C(=O)CSC23C(=O)Nc2ccccc23)cc1F (stereo not drawn) | 21.2% | -17.2% | / | -12.8% | -2.9%[59 µM]
Cc1ccc(-n2c(SCC(=O)Nc3ccc4c(c3)OCO4)nnc2-c2cccs2)cc1 | 30.3% | 11.1% | 0.4% | 56.2µM* | ?
Cc1cccnc1Nc1nc(-c2ccccn2)cs1 | 19.7% | 14.1µM* | / | 44.7µM* | 18.7%[12.7 µM]
Cc1ccc(S(=O)(=O)c2nc(-c3ccco3)oc2N2CCC(C)CC2)cc1 | -6.1% | 10µM* | / | ? | /
Cc1cc(Cl)ccc1NC(=O)CCC(=O)O | 38.0% | 4.6% | 5.8% | -13.6% | 9.9%[59 µM]
CCCN1CCc2[nH]c(=S)[nH]c(=O)c2C1 | 21.2% | 13.7% | 35.8% | ? | 31.6µM*
Cc1ccccc1NC(=O)Cn1c(=O)n(Cc2ccco2)c(=O)c2cccnc21 | 16.7% | 1.0% | / | -16.0% | 3.5%[59 µM]
N#Cc1c(NC(=O)CSc2ncccn2)oc(-c2ccccc2)c1-c1ccccc1 | 22.9% | / | / | -27.1% | /
CCCOc1ccc(N2C(=O)C3ON(c4ccccc4)C(CCC)C3C2=O)cc1 (stereo not drawn) | 51.1% | -0.7% | / | 7.1%[57.1 µM] | 39.8µM*
C/C(=N\N1CCN(Cc2ccccc2Cl)CC1)c1ccc(F)cc1 | 24.6% | -12.6% | -1.4% | -11.7% | /
COc1ccc(-c2cn3cccnc3n2)cc1NC(=O)COc1ccccc1 | 22.5%[57 µM] | -14.8% | / | -10.3% | 2.7%[59 µM]
O=C1C=CC(=O)c2c(O)c(N3CCN(CCOCCO)CC3)c(Br)c(O)c21 | 8.91µM* | / | / | 56.2µM* | /
O=C(c1ccco1)N1CCC2(CC1)CN(c1ccccc1)C2 | / | / | / | / | 22.5%[12.7 µM]
Cc1ccc(NC(=O)C2=C(c3ccccc3)S(=O)(=O)CCS2(=O)=O)cc1 | -21.8%[57 µM] | -2.4% | -11.1% | ? | 39.8µM*
Cc1cc(C)cc(NC(=O)CN(C)CC(=O)N(CC(C)C)c2c(N)n(CC(C)C)c(=O)[nH]c2=O)c1 | 35.9% | -3.0% | -0.2% | -15.0% | 15.5%[12.7 µM]
NS(=O)(=O)c1ccc(SCc2ccccc2)nc1 | 28.9% | / | / | -7.2% | /
Nc1nnnn1CC(=O)N/N=C/c1cc([N+](=O)[O-])ccc1O | 29.8% | 19.3% | 0.159µM* | 20µM* | 24.2%
Nc1nc2nc(-c3ccccc3)cc(=O)n2[nH]1 | 14.8% | -15.8% | / | ? | 3.1%[59 µM]
O=C(c1ccc(Cl)c(S(=O)(=O)N2CCCC2)c1)N1CCN(c2ccccc2)CC1 | ? | -20.7% | -3.5% | 12.6µM* | -32.2%
